Bioassay records from PubChem BioAssay.
Rows were chosen to be rich in hits. Some 4% of all compounds tested hit in one or more screens of this group.
GDH-TPI inh = GDH-TPI coupled enzyme inhibition counter-screen; GDH-TPI coupled enzyme counterscreen, NADH absorbance; inhibition, % at 4.8 µM; 360,000 compounds, 1.2% hits;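 also: 0% = DMSO wells and 100% = wells lacking the enzyme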
CCHF vOTU inh-1 = blocks the CCHF virus ovarian tumor domain protease; 370,000 compounds, 0.55% hits; inhibition, % at 11.5 µM; AID 651958; CCHFV vOTU protease, Pep-AMC fluorescence; also: 0% = vehicle wells with enzyme and 100% = no enzyme wells
Mtb FBA inh = inhibits M. tuberculosis FBA enzyme; P9WQA3; purified M. tuberculosis FBA, fluorescence read-out; inhibition, % at 1 µM; 360,000 compounds, 2.3% hits; in the data active = inhibition above about 27%;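 also: 0% = vehicle and 100% = reference inhibitor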
Target sequence (P9WQA3 whole entry, looked up): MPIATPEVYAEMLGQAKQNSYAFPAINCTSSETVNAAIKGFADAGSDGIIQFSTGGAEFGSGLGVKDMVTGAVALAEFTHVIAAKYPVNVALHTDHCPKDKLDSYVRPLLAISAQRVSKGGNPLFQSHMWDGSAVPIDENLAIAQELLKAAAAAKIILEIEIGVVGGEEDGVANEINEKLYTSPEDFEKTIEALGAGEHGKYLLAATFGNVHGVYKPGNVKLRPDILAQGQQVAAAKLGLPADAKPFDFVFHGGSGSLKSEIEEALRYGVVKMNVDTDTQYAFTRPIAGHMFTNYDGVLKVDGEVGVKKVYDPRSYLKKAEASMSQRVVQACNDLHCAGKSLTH
Mtb bLac sens = beta-lactam sensitization of Mtb H37Rv | M. tuberculosis H37Rv growth with meropenem, percent inhibition | inhibition, % at 25 µM | 330,000 compounds, 0.27% hits | AID 434955; call rule not given here;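 also: growth measured after seven days incubation then overnight dye step; 0% = bacteria only wells and 100% = bacteria with antibiotic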
MazF activator = activators of E. coli MazEF toxin-antitoxin RNase; P0AE70; FAM/BHQ RNA-DNA oligo cleavage fluorescence, 5 h; activation, % at 20 µM; 350,000 compounds, 0.32% hits; AID 504720; in the data active = activation above about 50%
Target sequence (P0AE70 whole entry, looked up): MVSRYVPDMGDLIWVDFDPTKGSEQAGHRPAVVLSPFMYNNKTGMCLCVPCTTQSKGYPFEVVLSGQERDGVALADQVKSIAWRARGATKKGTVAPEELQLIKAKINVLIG
CCHF vOTU inh-2 = confirmation of CCHF virus vOTU protease inhibitors; inhibition, % at 11.5 µM; Recombinant CCHFV vOTU, Pep-AMC fluorescence; AID 686976; shares compounds with CCHF vOTU inh-1; 1,900 compounds, 17% hits
Numbers without * were called inactive; ? = inconclusive; / = no result given. Rule as the data show it, unless noted: active = inhibition above about 30%; inactive = the rest.

SMILES	GDH-TPI inh	CCHF vOTU inh-1	Mtb FBA inh	Mtb bLac sens	MazF activator	CCHF vOTU inh-2
COc1ccc(NC(=O)CN2C(=O)COc3ccc(C)cc32)cc1	12.8	9.0	2.8	-10.3	5.0	/
Nc1[nH]c(C(=O)c2ccccc2)c(-c2ccc3ccccc3c2)c1C(=O)NCc1ccc(F)cc1	/	4.5	/	/	/	/
COc1ccc(OCC(=O)NC(=S)Nc2ccc3c4c(cccc24)CC3)cc1	8.8	29.9*	-4.8	0.6	-0.3	2.3
OCCN1CCN(c2nc(NCc3ccco3)c3ccccc3n2)CC1	17.9	1.3	7.1	-3.8	5.8	/
O=C(NC1CCCCN(Cc2cccc(Cl)c2)C1=O)c1cccc([N+](=O)[O-])c1 (stereo not given)	/	-6.6	/	/	/	/
O=[N+]([O-])c1ccccc1-c1ccc(C(=S)N2CCCC2)o1	-1.3	30.1*	4.1	1.6	2.7	39.1*
COCc1ccc(C(=O)NC2CCCc3c2cnn3-c2ccc(C)c(C)c2)o1 (stereo not given)	-5.6	8.2	0.2	?	1.4	/
COc1ccc(CCNC(=O)CSc2nc(N)c(C#N)c(-c3cccs3)c2C#N)cc1OC	22.6	31.7*	1.4	-3.9	-6.5	-4.2
COC(=O)C1CN(Cc2ccc(F)cc2)CCS(=O)(=O)N1Cc1cn(Cc2ccc(F)cc2)nn1 (stereo not given)	/	30.0*	/	/	/	-9.9
COc1ccc(C2=CC(=O)CC(C)(C)C2=O)cc1	/	-2.7	/	/	/	/
CN(Cc1ccco1)C(=O)c1cccc(S(=O)(=O)N2CCN(Cc3ccccc3)CC2)c1	-7.3	33.5*	0.9	/	10.0	-17.5
CC(C)CN1C(=O)[C@]2(CC(=O)N(C)C2c2ccccc2)c2cc(-n3cc(CO)nn3)ccc21 (stereo not given in full)	/	19.5	/	/	/	/
COc1ccc(CNS(=O)(=O)CC2NCc3ccc(C)cc32)cc1 (stereo not given)	/	11.6	/	/	/	/
CC(C)NC(=O)N[C@H]1C[C@@H]2O[C@@H](CO)CC[C@@H]2O[C@@H]1CCc1ccc(-c2ccccc2F)cc1	/	0.6	/	/	/	/
Cc1ccc(CN2CCCCC(NC(=O)c3ccc(F)cc3)C2=O)cc1 (stereo not given)	/	-3.9	/	/	/	/
Oc1ccc(N=Cc2ccc(OCc3ccccc3)cc2)cc1	0.9	93.6*	0.4	-0.2	-6.0	66.6*
COC(=O)[C@]12C[C@H](CC(=O)N3CCC(c4ccccc4)CC3)C(=O)N(CCc3ccc(OC)c(OC)c3)C1=C[C@H](COCc1ccccc1)O[C@@H]2C	/	1.4	/	/	/	/
Cc1ccc(S(=O)(=O)Nc2ccc(O)c3ccccc23)c(C)c1	-3.3	66.2*	2.5	4.2	-19.7	-18.9
COC(=O)[C@]1(Cc2ccccc2)N[C@H](CN(C)C(=O)Nc2ccccc2)[C@@H]2C(=O)N(Cc3ccccc3)C(=O)[C@@H]21	0.0	36.9*	4.8	1.6	-2.7	-24.8
CCN(C[C@H]1[C@@H](c2ccc(C3=CCCC3)cc2)[C@H](CO)N1Cc1ccccn1)S(=O)(=O)c1ccccc1[N+](=O)[O-]	/	5.4	/	/	/	/
C=CCNC1=C(Cl)C(=O)c2ccccc2C1=O	24.7	67.5*	-3.0	?	1.7	59.2*
COc1ccc(-c2noc(C3CCCN(C(=O)N[C@@H]4C[C@H]4c4ccccc4)C3)n2)cc1 (stereo not given in full)	/	4.1	/	/	/	/
Cc1cc2oc(=O)c(CC(=O)O)c(C)c2c2occ(C(C)(C)C)c12	18.4	10.8	15.3	9.5	-4.5	/
Oc1cccc(-c2nc3ccccc3s2)c1	12.3	13.8	1.2	93.5	8.0	/
Nc1nc2c(ncn2[C@@H]2O[C@H](C(=O)N[C@@H](Cc3ccccc3)C(=O)NCC3CCCCC3)[C@@H](O)[C@H]2O)c(=O)[nH]1	/	0.7	/	/	/	/
SMILES	GDH-TPI inh	CCHF vOTU inh-1	Mtb FBA inh	Mtb bLac sens	MazF activator	CCHF vOTU inh-2
Nc1nc(Nc2ccccc2)n[nH]1	-3.2	31.9*	2.4	-9.7	1.7	-22.1
COC(=O)C1CN(Cc2ccccc2)CCS(=O)(=O)N1Cc1cccc(Cl)c1 (stereo not given)	/	3.2	/	/	/	/
CCOC(=O)N1C(=O)C[C@](Sc2ccc(OC)cc2)(C(=O)N2CCN(C(C)=O)CC2)[C@H]1c1ccc(OC)cc1	/	-7.4	/	/	/	/
Cc1cc2c(=Cc3ccc(N(C)C)cc3)c3ccccc3n2[n+]1C	6.9	34.4*	-12.4	/	-79.6	8.6
O=C(NCCCN1CCCC1=O)c1ccc(NS(=O)(=O)c2ccccc2)cc1	0.0	-2.2	0.8	-4.8	4.1	/
COc1ccc(-c2cc(=O)[nH][nH]2)cc1OC	3.0	60.1*	3.4	-7.1	3.0	-19.4
CCC(C)Sc1ccc(-c2nc3ccc(Cl)cn3c2NCc2ccccc2)cc1 (stereo not given)	11.7	-2.6	1.8	5.3	-7.1	/
COc1cc(NC(C)CCCN)c2ncccc2c1 (stereo not given)	8.8	104.1*	-0.8	98.1	26.2	81.2*
COc1cccc(C=C2SC(=S)N(Cc3ccco3)C2=O)c1OC	/	-3.3	/	/	/	/
O=C1C(Cl)=C(NCCc2ccccc2)C(=O)c2ccccc21	6.2	82.7*	-7.1	/	-2.2	32.7*
C[C@H](CO)N1C[C@H](C)[C@@H](CN(C)C(=O)NC2CCCC2)Oc2cc(Br)ccc2S1(=O)=O	0.5	30.1*	-0.1	/	-3.4	-9.7
Cc1[nH]c2ccc(F)cc2c(=O)c1SC(F)(F)C(F)F	-2.2	29.9*	0.7	-3.6	-1.1	-19.2
Cc1ccc(NC(=O)Cc2ccc(F)cc2)c(S(=O)(=O)N2CCOCC2)c1	/	-0.8	/	/	/	/
CC1CCc2sc3ncnc(N4CCN(C)CC4)c3c2C1 (stereo not given)	8.9	5.5	-0.2	/	3.3	/
CN(c1ccccc1)c1ccc(/C=C(\CCC(=O)O)c2nc3ccccc3s2)cc1[N+](=O)[O-]	22.6	35.5*	0.3	-3.3	-6.9	28.6
CC(=O)NC1=C(N(C)C2CCS(=O)(=O)C2)C(=O)c2ccccc2C1=O (stereo not given)	2.2	61.3*	0.8	-1.4	-4.7	71.2*
Cc1ccccc1-n1c(N)c(C(=O)Nc2ccc(F)cc2)sc1=S	12.0	-2.1	2.3	-0.2	-11.3	/
O=C(CN1CCCc2ccccc21)NCc1ccc(Cl)cc1	/	-0.4	/	/	/	/
CC1Cc2nc(SCC(N)=O)n(C)c(=O)c2S1 (stereo not given)	-3.4	32.1*	1.0	2.8	0.3	-9.4
O=C(CN1C(=O)N/C(=C\c2ccccc2OCc2ccc(C(=O)O)cc2)C1=O)Nc1ccc(F)cc1	16.4	31.7*	0.2	4.1	2.0	-12.1
Cc1ccc(NP(=O)(c2ccc(N(C)C)cc2NC(=O)c2cccs2)N2CCOCC2)cc1Cl (stereo not given)	8.5	29.6*	4.4	15.7	-15.1	-25.4
COc1ccc(OC)c(S(=O)(=O)Oc2ccc(N)c3ccccc23)c1	20.0	29.8*	0.6	-14.1	-0.6	-13.8
COc1ccc2ccccc2c1C=NNC(=O)c1cc(-c2ccc(C)c(C)c2)n[nH]1	/	-0.6	/	/	/	/
